# Source: PubChem BioAssay (EPA / NIEHS)
# Calls of active or inactive are those of the source. Rule for the calls: active = hit-call score of the fitted dose curve at least 0.9, where 1 is the maximum; inactive = score below 0.9.
# Legend:
# Conditions in all cases: mRNA level, 48 h; actives raise or lower the signal
# [1] = read-out: NAD(P)H dehydrogenase [quinone] 1 (NQO1), NQO1 (gene 1728); experiment: LTEA_HepaRG_NQO1: Life Technologies and Expression Analysis (LTEA) Assay for NAD(P)H dehydrogenase [quinone] 1 (NQO1) using HepaRG (AID 2283526)
# How it was run: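 NQO1 transcript induction or loss measured by TaqMan qRT-PCR, referenced to three housekeeping genes and fitted bidirectionally against 0.5% DMSO. HepaRG cultures exposed 48 h, duplicate, eight-point half-log series, top 100 uM.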
# [2] = read-out: succinate dehydrogenase complex iron sulfur subunit B (SDHB), SDHB (gene 6390); experiment: LTEA_HepaRG_SDHB: Life Technologies and Expression Analysis (LTEA) Assay for succinate dehydrogenase complex iron sulfur subunit B (SDHB) using HepaRG (AID 2283528)
# How it was run: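 A human HepaRG culture in serum-free induction medium received test chemicals for 48 h over an eight-point range capped at 100 uM. SDHB expression change was quantified by qRT-PCR.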
# [3] = read-out: Signal transducer and activator of transcription 3 (Homo sapiens) (UniProt P40763); experiment: LTEA_HepaRG_STAT3: Life Technologies and Expression Analysis (LTEA) Assay for Signal transducer and activator of transcription (STAT3) using HepaRG (AID 2283529)
# How it was run: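 In this transcriptional endpoint, HepaRG cultures receive test chemicals at up to 100 uM for 48 h, tested in duplicate. STAT3 mRNA is normalized to ACTB, GAPDH and POLR2A.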
# [4] = read-out: sulfotransferase 2A1 (SULT2A1), SULT2A1 (gene 6822); experiment: LTEA_HepaRG_SULT2A1: Life Technologies and Expression Analysis (LTEA) Assay for sulfotransferase 2A1 (SULT2A1) using HepaRG (AID 2283531)
# How it was run: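 Differentiated human HepaRG cells in serum-free induction medium were exposed for 48 h to eight half-log concentrations (top 100 uM, 0.5% DMSO). SULT2A1 mRNA was measured by qRT-PCR, normalized to ACTB, GAPDH and POLR2A, and fitted bidirectionally against DMSO.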
# [5] = read-out: Transforming Growth Factor (TGFA), TGFA (gene 7039); experiment: LTEA_HepaRG_TGFA: Life Technologies and Expression Analysis (LTEA) Assay for Transforming Growth Factor (TGFA) using HepaRG (AID 2283532)
# How it was run: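 Gene expression of TGFA was quantified by qRT-PCR after human HepaRG cells were treated for 48 h with test chemicals (eight concentrations, highest 100 uM, 0.5% DMSO). Activity in either direction was fitted relative to DMSO.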
# [6] = read-out: Transforming Growth Factor (TGFB1), TGFB1 (gene 7040); experiment: LTEA_HepaRG_TGFB1: Life Technologies and Expression Analysis (LTEA) Assay for Transforming Growth Factor (TGFB1) Transporter using HepaRG (AID 2283533)
# How it was run: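 Differentiated human HepaRG cells in serum-free induction medium were exposed in duplicate for 48 h to eight concentrations (top 100 uM, half-log steps, 0.5% DMSO). TGFB1 mRNA was quantified by qRT-PCR, normalized to ACTB, GAPDH, POLR2A, and fitted bidirectionally against DMSO.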
# TIMP1, TIMP1 (gene 7076) = experiment: LTEA_HepaRG_TIMP1: Life Technologies and Expression Analysis (LTEA) Assay for TIMP1 using HepaRG (AID 2283534);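 for outcome: TaqMan qRT-PCR signal normalized to ACTB GAPDH and POLR2A housekeeping genes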
# How it was run: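 Differentiated human HepaRG cells in serum-free induction medium were exposed 48 h to chemicals (8 half-log concentrations, top 100 uM, 0.5% DMSO). TIMP1 mRNA was quantified by TaqMan qRT-PCR, normalized to ACTB/GAPDH/POLR2A; bidirectional fit versus DMSO.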
# [7] = read-out: Tumor necrosis factor receptor 1 (TNFRSF1A), TNFRSF1A (gene 7132); experiment: LTEA_HepaRG_TNFRSF1A: Life Technologies and Expression Analysis (LTEA) Assay for Tumor necrosis factor receptor 1 (TNFRSF1A) using HepaRG (AID 2283535)
# How it was run: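 Differentiated human HepaRG cells were exposed in duplicate for 48 h in serum-free induction medium to eight concentrations (top 100 uM, half-log steps, 0.5% DMSO). TNFRSF1A mRNA was quantified by qRT-PCR, normalized to ACTB, GAPDH and POLR2A, then fitted bidirectionally against DMSO.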
# [8] = read-out: Thyroid Hormone Responsive (THRSP), THRSP (gene 7069); experiment: LTEA_HepaRG_THRSP: Life Technologies and Expression Analysis (LTEA) Assay for Thyroid Hormone Responsive (THRSP) using HepaRG (AID 2283536)
# How it was run: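 Cell model: human HepaRG, approx. 100,000 cells/well, 0.5% DMSO vehicle. Exposure lasts 48 h; phenobarbital 1 mM serves as induction positive control. Gene expression is measured by qRT-PCR against three endogenous control genes.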
# [9] = read-out: Nuclear factor erythroid 2-related factor 2 (Homo sapiens) (UniProt Q16236); experiment: LTEA_HepaRG_NFE2L2: Life Technologies and Expression Analysis (LTEA) Assay for Nuclear factor erythroid 2-related factor 2 (NFE2L2) Transcription Factor using HepaRG (AID 2283527);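 for outcome: TaqMan qRT-PCR transcript level normalised to ACTB GAPDH and POLR2A housekeeping genes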
# How it was run: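 Human liver HepaRG line treated in duplicate for 48 h with an eight-point series topping at 100 uM. Gene expression of NFE2L2 by qRT-PCR, bidirectionally fitted against the vehicle control.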
# Signal transducer and activator of transcription 3 (Homo sapiens), sequence (P40763 whole entry, looked up): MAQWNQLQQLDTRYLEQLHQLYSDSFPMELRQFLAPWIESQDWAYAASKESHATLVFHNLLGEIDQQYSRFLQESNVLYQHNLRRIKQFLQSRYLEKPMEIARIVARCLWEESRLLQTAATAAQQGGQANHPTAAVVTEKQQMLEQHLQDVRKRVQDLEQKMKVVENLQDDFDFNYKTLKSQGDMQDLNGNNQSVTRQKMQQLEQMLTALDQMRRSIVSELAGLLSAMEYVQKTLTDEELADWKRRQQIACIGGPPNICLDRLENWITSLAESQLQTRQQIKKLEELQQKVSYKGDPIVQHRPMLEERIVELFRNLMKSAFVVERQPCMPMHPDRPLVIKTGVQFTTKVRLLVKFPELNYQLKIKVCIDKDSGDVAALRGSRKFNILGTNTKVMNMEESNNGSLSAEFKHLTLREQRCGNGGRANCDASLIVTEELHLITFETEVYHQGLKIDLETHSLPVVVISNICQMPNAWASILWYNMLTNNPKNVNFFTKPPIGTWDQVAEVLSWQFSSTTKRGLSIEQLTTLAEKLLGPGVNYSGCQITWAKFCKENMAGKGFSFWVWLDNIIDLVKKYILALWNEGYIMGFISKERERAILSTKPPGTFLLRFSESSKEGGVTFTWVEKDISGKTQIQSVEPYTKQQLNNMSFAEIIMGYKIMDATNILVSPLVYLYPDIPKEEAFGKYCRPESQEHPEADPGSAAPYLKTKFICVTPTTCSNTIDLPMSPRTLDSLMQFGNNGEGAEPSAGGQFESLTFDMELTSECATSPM
# Nuclear factor erythroid 2-related factor 2 (Homo sapiens), sequence (Q16236 whole entry, looked up): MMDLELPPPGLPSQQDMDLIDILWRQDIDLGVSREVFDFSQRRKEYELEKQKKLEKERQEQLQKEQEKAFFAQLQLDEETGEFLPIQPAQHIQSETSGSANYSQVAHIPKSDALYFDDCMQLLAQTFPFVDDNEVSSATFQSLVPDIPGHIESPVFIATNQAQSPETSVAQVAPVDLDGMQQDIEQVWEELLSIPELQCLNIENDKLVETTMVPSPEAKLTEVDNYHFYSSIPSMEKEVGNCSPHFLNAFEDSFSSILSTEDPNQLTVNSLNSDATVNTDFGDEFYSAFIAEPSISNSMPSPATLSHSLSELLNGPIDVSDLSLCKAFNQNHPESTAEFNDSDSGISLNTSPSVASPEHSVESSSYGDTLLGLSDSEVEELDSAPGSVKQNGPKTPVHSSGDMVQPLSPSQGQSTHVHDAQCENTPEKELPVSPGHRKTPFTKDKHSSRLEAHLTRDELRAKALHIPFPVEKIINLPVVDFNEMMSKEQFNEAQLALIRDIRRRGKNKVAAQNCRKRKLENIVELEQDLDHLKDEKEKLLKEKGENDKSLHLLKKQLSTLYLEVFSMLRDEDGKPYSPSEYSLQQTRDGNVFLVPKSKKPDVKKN
compound,measurement,setting,value
CN(C)CCOC(c1ccccc1)c1ccccc1,outcome,[1],inactive
same,outcome,[2],inactive
same,outcome,[3],inactive
same,outcome,[4],inactive
same,outcome,[5],inactive
same,outcome,[6],inactive
same,outcome,"TIMP1, TIMP1 (gene 7076)",inactive
same,outcome,[7],inactive
same,AC50,[8],58.4 µM (active)
CS(=O)(=O)c1ccc([C@@H](CC2CCCC2)C(=O)Nc2cnccn2)cc1Cl,outcome,[1],inactive
same,outcome,[2],inactive
same,outcome,[3],inactive
same,AC50,[4],94.3 µM (active)
same,outcome,[5],inactive
same,AC50,[6],74.1 µM (active)
same,outcome,"TIMP1, TIMP1 (gene 7076)",inactive
same,outcome,[7],inactive
same,AC50,[8],63.5 µM (active)
CCC(C)c1ccccc1O (centres undefined),outcome,[1],inactive
same,outcome,[9],inactive
same,outcome,[2],inactive
same,outcome,[3],inactive
same,outcome,[4],inactive
same,outcome,[5],inactive
same,outcome,[6],inactive
same,outcome,"TIMP1, TIMP1 (gene 7076)",inactive
same,outcome,[7],inactive
same,outcome,[8],inactive
O=C1NS(=O)(=O)c2ccccc21,outcome,[1],inactive
same,outcome,[9],inactive
same,outcome,[2],inactive
same,outcome,[3],inactive
same,outcome,[4],inactive
same,outcome,[5],inactive
same,outcome,[6],inactive
same,outcome,"TIMP1, TIMP1 (gene 7076)",inactive
same,outcome,[7],inactive
same,outcome,[8],inactive
Cc1[nH]nc2c1N=C(c1ccccc1Cl)c1cc([N+](=O)[O-])ccc1N2,outcome,[1],inactive
same,AC50,[9],85.1 µM (active)
same,AC50,[2],0.449 µM (active)
same,AC50,[3],3.77 µM (active)
same,AC50,[4],28.3 µM (active)
same,AC50,[5],50 µM (active)
same,AC50,[6],1.74 µM (active)
same,AC50,"TIMP1, TIMP1 (gene 7076)",2.38 µM (active)
same,AC50,[7],12.4 µM (active)
same,AC50,[8],8.84 µM (active)
OCC(CO)(CBr)CBr,outcome,[1],inactive
same,outcome,[9],inactive
same,outcome,[2],inactive
same,outcome,[3],inactive
same,outcome,[4],inactive
same,outcome,[5],inactive
same,outcome,[6],inactive
same,outcome,"TIMP1, TIMP1 (gene 7076)",inactive
same,outcome,[7],inactive
same,outcome,[8],inactive
CCCCCCCCCCCCOS(=O)(=O)O,outcome,[1],inactive
same,outcome,[9],inactive
same,outcome,[2],inactive
same,outcome,[3],inactive
same,AC50,[4],80.2 µM (active)
same,outcome,[5],inactive
same,AC50,[6],80.9 µM (active)
same,outcome,"TIMP1, TIMP1 (gene 7076)",inactive
same,outcome,[7],inactive
same,AC50,[8],80.5 µM (active)
CCCCCCCCCCCCCCC,outcome,[1],inactive
same,outcome,[9],inactive
same,outcome,[2],inactive
same,outcome,[3],inactive
same,outcome,[4],inactive
same,outcome,[5],inactive
same,outcome,[6],inactive
same,outcome,"TIMP1, TIMP1 (gene 7076)",inactive
same,outcome,[7],inactive
same,outcome,[8],inactive
O=C(CCCN1CCC(O)(c2ccc(Cl)cc2)CC1)c1ccc(F)cc1,outcome,[1],inactive
same,outcome,[2],inactive
same,outcome,[3],inactive
same,AC50,[4],95.2 µM (active)
same,AC50,[5],79.2 µM (active)
same,AC50,[6],73.6 µM (active)
same,outcome,"TIMP1, TIMP1 (gene 7076)",inactive
same,AC50,[7],82.1 µM (active)
same,outcome,[8],inactive
CC(=O)Nc1ccc(O)cc1,outcome,[1],inactive
same,outcome,[2],inactive
same,outcome,[3],inactive
same,outcome,[4],inactive
same,outcome,[5],inactive
same,outcome,[6],inactive
same,outcome,"TIMP1, TIMP1 (gene 7076)",inactive
same,outcome,[7],inactive
same,outcome,[8],inactive
CCCCC=O,outcome,[1],inactive
same,outcome,[9],inactive
same,outcome,[2],inactive
same,outcome,[3],inactive
same,outcome,[4],inactive
same,outcome,[5],inactive
same,outcome,[6],inactive
same,outcome,"TIMP1, TIMP1 (gene 7076)",inactive
same,outcome,[7],inactive
same,outcome,[8],inactive
CN(Cc1cnc2nc(N)nc(N)c2n1)c1ccc(C(=O)N[C@@H](CCC(=O)O)C(=O)O)cc1,outcome,[1],inactive
same,outcome,[9],inactive
same,outcome,[2],inactive
same,outcome,[3],inactive
same,AC50,[4],0.266 µM (active)
same,outcome,[5],inactive
same,outcome,[6],inactive
same,outcome,"TIMP1, TIMP1 (gene 7076)",inactive
same,outcome,[7],inactive
same,AC50,[8],0.167 µM (active)
N=C(N)c1ccc(OCCCCCOc2ccc(C(=N)N)cc2)cc1,AC50,[1],43.8 µM (active)
same,AC50,[9],10.1 µM (active)
same,AC50,[2],56.2 µM (active)
same,AC50,[3],29 µM (active)
same,AC50,[4],12.6 µM (active)
same,AC50,[5],11 µM (active)
same,AC50,[6],69.8 µM (active)
same,AC50,"TIMP1, TIMP1 (gene 7076)",43.8 µM (active)
same,AC50,[7],30.5 µM (active)
same,AC50,[8],8.04 µM (active)
CCCCC(CC)C(=O)O (centres undefined),outcome,[1],inactive
same,outcome,[9],inactive
same,outcome,[2],inactive
same,outcome,[3],inactive
same,outcome,[4],inactive
same,outcome,[5],inactive
same,outcome,[6],inactive
same,outcome,"TIMP1, TIMP1 (gene 7076)",inactive
same,outcome,[7],inactive
same,outcome,[8],inactive
CCCCc1oc2ccccc2c1C(=O)c1cc(I)c(OCCN(CC)CC)c(I)c1,outcome,[1],inactive
same,outcome,[2],inactive
same,outcome,[3],inactive
same,AC50,[4],70.5 µM (active)
same,AC50,[5],55.3 µM (active)
same,outcome,[6],inactive
same,outcome,"TIMP1, TIMP1 (gene 7076)",inactive
same,outcome,[7],inactive
same,AC50,[8],68.7 µM (active)
O=C(c1ccccc1)c1ccccc1,outcome,[1],inactive
same,outcome,[2],inactive
same,outcome,[3],inactive
same,outcome,[4],inactive
same,outcome,[5],inactive
same,outcome,[6],inactive
same,outcome,"TIMP1, TIMP1 (gene 7076)",inactive
same,outcome,[7],inactive
same,outcome,[8],inactive
